Measured values: PubChem BioAssay (NCATS)
Results filed as inconclusive are left out. Unless noted, the call rests on the fitted dose curve; in most records, active means well fitted curve in either direction with a large enough effect (not every such curve was filed as active); inconclusive means small, poorly fitted or top-dose-only effect, or another doubt; inactive means flat fitted curve, though single readings scatter.

Tests used:
[1] = AP1 Signaling Pathway (AID 357); conditions: ME-180 AP-1-bla reporter, EGF-induced, beta-lactamase ratio, 5 h; at 17.2 µM (top of the series) unless noted;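 further: ME-180 reporter cells stimulated with EGF at its EC50 level; on the % scale 0 is the no-effect control and ±100 the full control effect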
Summary of the method: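 Read-out was the 460nm/530nm emission ratio (excitation 405nm) after CCF4 loading for 2.5 hours at room temperature. Cells carried an AP-1-driven beta-lactamase reporter, were stimulated with EC50 EGF plus compound for 5 hours, and AC50 values came from titrations.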

[2] = Stat Signaling Pathway (AID 446); conditions: ME-180 SIE beta-lactamase reporter, IL-6 stimulated, 5 h; at 17.2 µM (top of the series) unless noted;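 further: ME-180 cervical cancer cells given 40 pM IL-6 alongside compound; SIE-controlled beta-lactamase reporter measured as 460/530 nm FRET emission ratio; on the % scale 0 is the no-effect control and ±100 the full control effect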
Summary of the method: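 ME-180 cells carrying a SIE-driven beta-lactamase reporter are stimulated with 40 pM IL-6 for 5 h at 37C in the presence of compound. The 460/530 nm FRET substrate ratio is read after 2.5 h at RT. Data are normalised to 300 pM IL-6 and to 125 nM JAK inhibitor controls.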

[3] = target: Glucocorticoid receptor (Homo sapiens) (UniProt P04150); test: GR-GFP Redistribution (AID 450;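 active means compounds whose dose series gives a full or clear partial fitted curve of increased nuclear translocation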; further: potency means the concentration at half of the fitted maximal effect)
Sequence of Glucocorticoid receptor (Homo sapiens) (P04150 whole entry, looked up): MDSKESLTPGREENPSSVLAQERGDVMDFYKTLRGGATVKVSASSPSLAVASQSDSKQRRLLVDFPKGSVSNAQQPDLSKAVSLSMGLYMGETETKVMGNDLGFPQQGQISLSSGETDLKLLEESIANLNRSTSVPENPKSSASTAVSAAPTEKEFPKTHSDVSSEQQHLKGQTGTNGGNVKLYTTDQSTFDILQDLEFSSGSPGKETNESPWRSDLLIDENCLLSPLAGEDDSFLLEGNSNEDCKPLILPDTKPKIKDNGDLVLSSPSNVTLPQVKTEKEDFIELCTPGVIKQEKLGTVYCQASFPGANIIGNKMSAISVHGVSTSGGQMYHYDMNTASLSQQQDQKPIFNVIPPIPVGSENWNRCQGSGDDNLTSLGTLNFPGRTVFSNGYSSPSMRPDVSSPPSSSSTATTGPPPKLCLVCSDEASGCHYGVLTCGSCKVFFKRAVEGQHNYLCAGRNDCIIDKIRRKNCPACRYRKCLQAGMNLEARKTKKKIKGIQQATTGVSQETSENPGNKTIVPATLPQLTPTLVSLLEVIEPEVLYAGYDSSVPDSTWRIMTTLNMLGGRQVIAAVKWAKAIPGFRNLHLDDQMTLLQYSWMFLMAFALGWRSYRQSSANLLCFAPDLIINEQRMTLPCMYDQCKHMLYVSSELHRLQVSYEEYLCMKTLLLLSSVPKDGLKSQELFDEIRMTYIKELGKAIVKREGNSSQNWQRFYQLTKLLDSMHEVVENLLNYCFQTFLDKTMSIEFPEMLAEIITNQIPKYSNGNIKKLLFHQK

CCC1CCCCN1c1nc(-c2cccc(OC)c2O)nc2ccccc12 (centres undefined)
inactive: activity change, negative = inhibition [1] -8.8% | activity, negative = inhibition [2] -4.92% | Potency [3] > 20.6 µM

Cc1ccc2nc(NCc3ccccc3)[nH]c2c1
inactive: activity change, negative = inhibition [1] 1.71% | activity, negative = inhibition [2] -9.23% | Potency [3] > 20.6 µM

CCOC(=O)C(C)Sc1nc(-c2cccs2)ccc1C#N (centres undefined)
inactive: activity change, negative = inhibition [1] 7.21% | activity, negative = inhibition [2] -3.63% | Potency [3] > 20.6 µM

CC(C)Cn1nc(NC(=O)C(C)(C)C)c2cc3ccccc3nc21
inactive: activity change, negative = inhibition [1] -20.3% | activity, negative = inhibition [2] -6.46% | Potency [3] > 20.6 µM

O=c1[nH]c(=O)n(Cc2ccco2)c2c1C(C(F)(F)F)(C(F)(F)F)N=C(c1ccco1)N2
inactive: activity change, negative = inhibition [1] 3.52% | activity, negative = inhibition [2] -26.4% | Potency [3] > 20.6 µM

CCCc1cc(Nc2c(C)n(C)n(-c3ccccc3)c2=O)n2c(nc3ccccc32)c1C#N
inactive: activity change, negative = inhibition [1] -3.24% | activity, negative = inhibition [2] 0.163% | Potency [3] > 20.6 µM

CCOC(=O)c1[nH]c2ccc(OC)cc2c1NC(=O)CCN1CCN(Cc2ccccc2)CC1
inactive: activity change, negative = inhibition [1] -6.55% | activity, negative = inhibition [2] 4.87% | Potency [3] > 20.6 µM

O=c1[nH]c(CN2CCCCC2)nc2c1C1(CCCC1)Cc1ccccc1-2
inactive: activity change, negative = inhibition [1] 14.5% | activity, negative = inhibition [2] -7.96% | Potency [3] > 20.6 µM

COc1ccc(Nc2oc(-c3cccs3)nc2C#N)cc1
inactive: activity change, negative = inhibition [1] -23.7% | activity, negative = inhibition [2] -1.34% | Potency [3] > 20.6 µM

CN1CCN(CC(=O)Nc2nc(-c3ccccc3)cs2)CC1
inactive: activity change, negative = inhibition [1] 9.16% | activity, negative = inhibition [2] -4.84% | Potency [3] > 20.6 µM

COCCCNC(=O)c1c(N)n(/N=C/c2ccccn2)c2nc3ccccc3nc12
inactive: activity change, negative = inhibition [1] -25.1% | activity, negative = inhibition [2] -10.3% | Potency [3] > 20.6 µM

COC(=O)c1c(NC(=O)c2nn(C)cc2Cl)sc2c1CCCC2
inactive: activity change, negative = inhibition [1] -24.3% | activity, negative = inhibition [2] -10.7% | Potency [3] > 20.6 µM

CCCCOC(=O)C(C)c1c(C)[nH]c(=S)[nH]c1=O (centres undefined)
inactive: activity change, negative = inhibition [1] 7.17% | activity, negative = inhibition [2] -3.5% | Potency [3] > 20.6 µM

Fc1ccccc1-c1nc(NCCCN2CCOCC2)c2ccccc2n1
inactive: activity change, negative = inhibition [1] 0.19% | activity, negative = inhibition [2] -7.69% | Potency [3] > 20.6 µM

CC(C)Cc1nc(N2CCN(C(=O)Cc3ccccc3)CC2)c(C#N)c2c1COC(C)(C)C2
inactive: activity change, negative = inhibition [1] -5.38% | activity, negative = inhibition [2] -23.7% | Potency [3] > 20.6 µM

COc1cccc(/C(O)=C2/C(=O)C(=O)N(CCCN(C)C)C2c2cccc(Cl)c2)c1 (centres undefined)
inactive: activity change, negative = inhibition [1] 5.09% | activity, negative = inhibition [2] 5.04% | Potency [3] > 20.6 µM

CCCOc1cc(CN2CCCCC2)cc(C(C)=O)c1
inactive: activity change, negative = inhibition [1] 27.9% | activity, negative = inhibition [2] 7.32% | Potency [3] > 20.6 µM

CCCCCn1c2nc3ccccc3nc2c2c(=O)n(CC(C)C)cnc21
inactive: activity change, negative = inhibition [1] 2.71% | activity, negative = inhibition [2] -12.9% | Potency [3] > 20.6 µM

Cc1nc(N2CCN(C(=O)c3ccc(Cl)cc3)CC2)c(C#N)c2c1COC(C)(C)C2
inactive: activity change, negative = inhibition [1] -10% | activity, negative = inhibition [2] -17.4% | Potency [3] > 20.6 µM

CCCC(=O)Nc1nn(CCC)c2nc3ccccc3cc12
inactive: activity change, negative = inhibition [1] -2.33% | activity, negative = inhibition [2] -4.63% | Potency [3] > 20.6 µM

CC(C)c1nc2sc3c(c2c(=O)o1)CCCC3
inactive: activity change, negative = inhibition [1] -7.93% | activity, negative = inhibition [2] 2.63% | Potency [3] > 20.6 µM

c1ccc(N2CCN(c3nc(NCc4ccco4)c4ccccc4n3)CC2)cc1
inactive: activity change, negative = inhibition [1] -16.8% | activity, negative = inhibition [2] -28% | Potency [3] > 20.6 µM

COc1ccc(C2C(C#N)=C(SC)NC3=C2C(=O)CC(C)(C)C3)cc1 (centres undefined)
inactive: activity change, negative = inhibition [1] -6.47% | activity, negative = inhibition [2] -6.08% | Potency [3] > 20.6 µM

CCCCn1c(O)c(C=NCCCN(C)C)c(=O)[nH]c1=O
inactive: activity change, negative = inhibition [1] -1.31% | activity, negative = inhibition [2] 3.99% | Potency [3] > 20.6 µM

CC(C)Cc1nc(N2CCOCC2)c(C#N)c2c1CCC2
inactive: activity change, negative = inhibition [1] -16.4% | activity, negative = inhibition [2] -0.768% | Potency [3] > 20.6 µM

C=CC[N+](C)(C)CCCNC(=O)/C=N/O
inactive: activity change, negative = inhibition [1] 6.86% | activity, negative = inhibition [2] 4.74% | Potency [3] > 20.6 µM

CC(C)c1cc(NCCCN2CCOCC2)n2c(nc3ccccc32)c1C#N
inactive: activity change, negative = inhibition [1] -14.3% | activity, negative = inhibition [2] 0.608% | Potency [3] > 20.6 µM

O=c1c2c3c(sc2n2cnnc2n1Cc1ccccc1)CN(Cc1ccccc1)CC3
inactive: activity change, negative = inhibition [1] 0.127% | activity, negative = inhibition [2] -0.303% | Potency [3] > 20.6 µM

CCN(CC)CCCn1c(C)cc2c(c1=O)C(c1cccc(Cl)c1)C(C#N)=C(N)O2 (centres undefined)
inactive: activity change, negative = inhibition [1] -4.22% | activity, negative = inhibition [2] -2.98% | Potency [3] > 20.6 µM

C=CCn1c(=O)c(C(=O)NCCN(CC)CC)c(O)c2ccccc21
inactive: activity change, negative = inhibition [1] 14.7% | activity, negative = inhibition [2] 8.32% | Potency [3] > 20.6 µM

CNC(=O)Nc1cccc(NC(=O)NC)n1
inactive: activity change, negative = inhibition [1] 13% | activity, negative = inhibition [2] 0.623% | Potency [3] > 20.6 µM

COc1ccc(C(=O)Nc2cccnc2)cc1C(=O)Nc1cccnc1
inactive: activity change, negative = inhibition [1] 3.61% | activity, negative = inhibition [2] -4.76% | Potency [3] > 20.6 µM

CN1CCN(CCC(=O)N2c3ccccc3Sc3ccc(Cl)cc32)CC1
inactive: activity change, negative = inhibition [1] 12.7% | activity, negative = inhibition [2] 6.36% | Potency [3] > 20.6 µM
